Results filed as inconclusive are left out. The source made the active and inactive calls. Calls come from the whole dose curve; as a rule, active = well fitted activation curve with a large enough effect in the signal ratio, with a control signal flat (not every such curve was filed as active); inconclusive = small, poorly fitted or top-dose-only effect, or effect the other way, or a change in a side signal; inactive = flat fitted curve, though single readings scatter; the % refers to the signal ratio.

The nature of this experiment: qHTS Assay for Identification of Small Molecule Agonists for Hypoxia Response Element Signaling Pathway (AID 914). Note: % of control where 0% means no effect. The following applies: ME-180 (cervical carcinoma) HRE-bla reporter, beta-lactamase ratio, CoCl2, 17 h; active compounds read high. An outline of the steps:
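In Opti-MEM containing 0.5% dialyzed FBS and 10 mM HEPES, ME-180 HRE-bla cells received a compound titration and EC50 CoCl2. They were incubated 17 hours, then CCF4-loaded 2.5 hours at room temperature before ratio reading.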
A general note: Quantitative high-throughput screening tests each substance at several concentrations.
`CO[C@H]1COC(=O)C/C=C\[C@@H](C)COC(=O)[C@H]2CCCN2C(=O)C/C=C\[C@H]1C`: the activation was 11.3% (inactive).
For the compound `COC(=O)C(C(=O)OC)[C@@H]1CCCC(=O)C1`, the activation was -2.41% (inactive).
In the case of `CSCC[C@@H]1NC(=O)C/C=C\[C@@H](C)COC(=O)[C@H](C)COC1=O` it was 5.76% (inactive).
Regarding `Cc1ccc2nc3nc4ccc[nH]c4cc3c2c1`, the activation was -21.2% (inactive).
Take `C/C(CCN1CCCc2nc(C)c(C)cc21)=N\O[C@@H](C)c1cn([C@@H]2COC[C@@H]2O)nn1`: the activation is 8.15% (inactive).
In the case of `CO[C@H]1COC(=O)[C@H](C)COC(=O)[C@H](C)NC(=O)C/C=C\[C@H]1C` it was 5.98% (inactive); in that of `CC(C)C(=O)N[C@H]1CCCN1C(=O)/C=C\c1ccccc1`, 4.87% (inactive).
On to `O=C(N/N=C1/C[C@@H](O)[C@@H](O)[C@@H]2[C@@H]3C(=O)N(c4cccc(Oc5ccccc5)c4)C(=O)[C@H]3CC[C@H]12)OCc1ccccc1`, for which the activation was 9.49% (inactive).
Then `CC(C)C(=O)N[C@@H]1CCCN1C(=O)/C=C\c1ccccc1`, with 12.7% (inactive); and `CCN1C(=O)[C@H]2[C@H]3[C@H](O)[C@H](O)C/C(=N/OCc4ccccc4)[C@@H]3CC[C@@H]2C1=O`, with -12.3% (inactive).
In the case of `COc1ccc(COC(=O)N/N=C2/C[C@@H](O)[C@@H](O)[C@@H]3[C@@H]4C(=O)N(Cc5ccc6c(c5)OCO6)C(=O)[C@H]4CC[C@@H]23)cc1` it was 0.811% (inactive); in that of `C#CCCCO/N=C1/C[C@@H](O)[C@@H](O)[C@@H]2[C@@H]3C(=O)N(c4cccc(Oc5ccccc5)c4)C(=O)[C@H]3CC[C@@H]12`, -6.82% (inactive).

Source of the values: PubChem BioAssay (NCATS).
